Laboratory results: PubChem BioAssay AID1159580 (chemical genetic matrix, 2015)
Out of some 5,500 compounds screened, about 2,000 (36%) were called active. About 18% were inconclusive and are not listed. Cut-off read from the data, not from the text of the source: active = normalized growth mostly below about 0.91 (no sharp cut-off); inconclusive = no clear call, values can overlap the other calls; inactive = mostly above about 0.92. This is one part of the list.

Assay: chemical genetic growth profiling, strain panel (AID 1159580);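 note: tested at 20 µM; growth read once vehicle control cultures reached saturation at 30 °C; 1 = growth at the plate median or of vehicle wells; lower values mean less growth of the strain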
Details: S. cerevisiae deletion strains, growth OD
[1] = locus YAR019C, strain CDC15, hits give low values
[2] = locus YBL105C, strain PKC1, hits give low values
[3] = locus YBR135W, strain CKS1, hits give low values
[4] = locus YBR136W, strain MEC1, hits give low values
[5] = locus YBR160W, strain CDC28, hits give low values
[6] = locus YDL017W, strain CDC7, hits give low values
[7] = locus YDL028C, strain MPS1, hits give low values
[8] = locus YDL101C, strain DUN1, hits give low values
[9] = locus YDL108W, strain KIN28, hits give low values
[10] = locus YDL132W, strain cdc53, hits give low values
[11] = locus YDL214C, strain PRR2, hits give low values
[12] = locus YDR052C, strain DBF4, hits give low values
[13] = locus YDR054C, strain cdc34, hits give low values
[14] = locus YDR226W, strain ADK1, hits give low values
[15] = locus YDR477W, strain SNF1, hits give low values
[16] = locus YER123W, strain YCK3, hits give low values
[17] = locus YER133W, strain GLC7, hits give low values
[18] = locus YFL009W, strain cdc4, hits give low values
[19] = locus YFL029C, strain CAK1, hits give low values
[20] = locus YFR003C, strain YPI1, hits give low values
[21] = locus YFR019W, strain FAB1, hits give low values
[22] = locus YFR028C, strain CDC14, hits give low values
[23] = locus YGR040W, strain KSS1, hits give low values
[24] = locus YGR052W, strain FMP48, hits give low values
[25] = locus YGR092W, strain DBF2, hits give low values
[26] = locus YHR030C, strain SLT2, hits give low values
[27] = locus YHR079C, strain IRE1, hits give low values
[28] = locus YHR082C, strain KSP1, hits give low values
[29] = locus YHR205W, strain SCH9, hits give low values
[30] = locus YIL147C, strain SLN1, hits give low values
[31] = locus YJL095W, strain BCK1, hits give low values
[32] = locus YJL128C, strain PBS2, hits give low values
[33] = locus YJL157C, strain FAR1, hits give low values
[34] = locus YJR016C, strain ILV3, hits give low values
[35] = locus YJR066W, strain TOR1 (second series), hits give low values
[36] = locus YJR066W, strain TOR1, hits give low values
[37] = locus YKL048C, strain ELM1, hits give low values
[38] = locus YKL067W, strain YNK1, hits give low values
[39] = locus YKL101W, strain HSL1, hits give low values
[40] = locus YKL193C, strain SDS22, hits give low values
[41] = locus YKL203C, strain TOR2, hits give low values
[42] = locus YLR113W, strain HOG1, hits give low values
[43] = locus YLR133W, strain CKI1, hits give low values
[44] = locus YLR403W, strain SFP1, hits give low values
[45] = locus YML070W, strain DAK1, hits give low values
[46] = locus YMR001C, strain CDC5, hits give low values
[47] = locus YMR205C, strain PFK2 (second series), hits give low values
[48] = locus YMR277W, strain FCP1, hits give low values
[49] = locus YNL006W, strain LST8, hits give low values
[50] = locus YNL020C, strain ARK1, hits give low values
[51] = locus YNL161W, strain CBK1, hits give low values
[52] = locus YNL183C, strain NPR1, hits give low values
[53] = locus YNL207W, strain RIO2, hits give low values
[54] = locus YNL222W, strain SSU72, hits give low values
[55] = locus YNL307C, strain MCK1 (second series), hits give low values
[56] = locus YOL078W, strain AVO1, hits give low values
[57] = locus YOL136C, strain PFK27, hits give low values
[58] = locus YOR061W, strain CKA2, hits give low values
[59] = locus YOR119C, strain RIO1, hits give low values
[60] = locus YOR231W, strain MKK1, hits give low values
[61] = locus YOR329C, strain SCD5, hits give low values
[62] = locus YPL031C, strain PHO85, hits give low values
[63] = locus YPL153C, strain RAD53, hits give low values
[64] = locus YPL204W, strain HRR25, hits give low values
[65] = locus YPL209C, strain IPL1, hits give low values
[66] = locus YPL256C, strain CLN2, hits give low values
[67] = locus YPR025C, strain CCL1, hits give low values
[68] = locus YPR106W, strain ISR1, hits give low values
[69] = locus YPR111W, strain DBF20, hits give low values
[70] = strain NNK1, hits give low values
[71] = strain TSCII, hits give low values

Measured: normalized growth

C[C@@H](Nc1ncnc2sc3c(c12)CCCC3)c1ccccc1
active: [42] 0.766 | [66] 0.787
inactive: [1] 0.955 | [2] 0.955 | [3] 0.953 | [4] 0.958 | [5] 0.942 | [6] 0.961 | [7] 0.954 | [8] 0.945 | [9] 0.95 | [10] 0.951 | [11] 0.904 | [12] 0.963 | [13] 0.94 | [14] 0.963 | [15] 0.932 | [16] 0.895 | [17] 0.928 | [18] 0.951 | [19] 0.949 | [20] 0.958 | [21] 0.941 | [22] 0.951 | [23] 0.913 | [24] 0.954 | [25] 0.901 | [26] 0.924 | [27] 0.914 | [28] 0.944 | [29] 0.877 | [30] 0.954 | [31] 0.931 | [32] 0.889 | [33] 0.916 | [34] 0.963 | [35] 0.901 | [36] 0.969 | [37] 0.907 | [38] 0.917 | [39] 0.891 | [40] 0.953 | [41] 0.967 | [43] 0.919 | [44] 0.89 | [45] 0.893 | [46] 0.951 | [47] 0.919 | [48] 0.951 | [49] 0.956 | [50] 0.915 | [51] 0.954 | [52] 0.918 | [53] 0.944 | [54] 0.949 | [55] 0.912 | [56] 0.955 | [57] 0.893 | [58] 0.916 | [59] 0.979 | [60] 0.844 | [61] 0.959 | [62] 0.942 | [63] 0.918 | [64] 0.932 | [65] 0.947 | [67] 0.949 | [68] 0.93 | [69] 0.922 | [70] 0.929 | [71] 0.951

CC(C)N(CCC(=O)c1ccc2ccccc2c1)Cc1ccccc1
active: locus YAL013W, strain DEP1, hits give low values 0.086 | locus YAL040C, strain CLN3, hits give low values 0.0757 | locus YCL061C, strain MRC1 (second series), hits give low values 0.0525 | locus YDR150W, strain NUM1, hits give low values 0.058 | locus YDR363W, strain ESC2, hits give low values 0.141 | locus YER002W, strain NOP16, hits give low values 0.0619 | locus YGR078C, strain PAC10, hits give low values 0.107 | locus YJR075W, strain HOC1, hits give low values 0.0706 | locus YMR307W, strain GAS1, hits give low values 0.0933 | locus YNL128W, strain TEP1, hits give low values 0.0691 | locus YNL153C, strain GIM3, hits give low values 0.0944 | locus YNL175C, strain NOP13, hits give low values 0.111 | locus YNL197C, strain WHI3, hits give low values 0.534 | locus YNL224C, strain SQS1, hits give low values 0.0703 | locus YOR083W, strain WHI5 (second series), hits give low values 0.124

CC1CCC(C(C)C)C(N(Cc2ccccc2)C(=O)c2ccccc2)C1 (stereo unspecified)
inactive: [1] 0.996 | [2] 0.987 | [3] 0.986 | [4] 0.98 | [5] 0.986 | [6] 0.987 | [7] 0.994 | [8] 0.974 | [9] 0.986 | [10] 0.984 | [11] 0.961 | [12] 0.985 | [13] 0.991 | [14] 0.98 | [15] 0.98 | [16] 0.97 | [17] 0.978 | [18] 0.985 | [19] 0.994 | [20] 0.985 | [21] 0.954 | [22] 0.981 | [23] 0.963 | [24] 0.969 | [25] 0.946 | [26] 1.01 | [27] 1 | [28] 1.01 | [29] 0.911 | [30] 0.987 | [31] 0.923 | [32] 0.923 | [33] 0.979 | [34] 0.992 | [35] 0.959 | [36] 1.01 | [37] 0.958 | [38] 0.967 | [39] 0.932 | [40] 0.994 | [41] 1.01 | [42] 0.922 | [43] 0.945 | [44] 0.913 | [45] 0.961 | [46] 0.992 | [47] 0.976 | [48] 0.987 | [49] 0.988 | [50] 0.956 | [51] 0.984 | [52] 0.975 | [53] 0.979 | [54] 0.99 | [55] 0.898 | [56] 0.981 | [57] 0.925 | [58] 0.971 | [59] 1.05 | [60] 0.977 | [61] 0.991 | [62] 0.981 | [63] 0.983 | [64] 0.952 | [65] 0.986 | [66] 1.04 | [67] 0.988 | [68] 0.976 | [69] 0.948 | [70] 0.965 | [71] 0.985

CNCC[C@H](Oc1cccc2ccccc12)c1cccs1
inactive: [26] 0.991 | [27] 0.993 | [31] 1 | [36] 0.924 | [42] 1.02 | [52] 0.938 | [60] 0.988 | [66] 0.987

CNC(=O)Sc1c(-c2ccc(Cl)cc2)nn(C(=O)NC)c1SC
inactive: [1] 0.979 | [2] 0.961 | [3] 0.949 | [4] 0.952 | [5] 0.961 | [6] 0.949 | [7] 0.941 | [8] 0.958 | [9] 0.94 | [10] 0.978 | [12] 0.939 | [13] 0.985 | [14] 0.952 | [18] 0.962 | [19] 0.974 | [20] 0.946 | [22] 0.985 | [30] 0.934 | [32] 0.911 | [34] 0.969 | [40] 0.97 | [46] 0.971 | [48] 0.979 | [49] 0.971 | [51] 0.954 | [53] 0.964 | [54] 0.969 | [56] 0.981 | [61] 0.977 | [65] 0.97 | [67] 0.973 | [68] 0.994 | [69] 0.982 | [70] 0.996 | [71] 0.977
active: [11] 0.319 | [15] 0.428 | [16] 0.199 | [17] 0.485 | [21] 0.264 | [23] 0.413 | [24] 0.315 | [25] 0.266 | [26] 0.335 | [27] 0.324 | [28] 0.353 | [29] 0.446 | [31] 0.256 | [33] 0.315 | [35] 0.286 | [36] 0.302 | [37] 0.545 | [38] 0.335 | [39] 0.378 | [41] 0.491 | [42] 0.284 | [43] 0.397 | [44] 0.482 | [45] 0.297 | [47] 0.461 | [50] 0.342 | [52] 0.274 | [55] 0.233 | [57] 0.316 | [58] 0.355 | [59] 0.467 | [60] 0.315 | [62] 0.422 | [63] 0.337 | [64] 0.399 | [66] 0.368
